This is a sample that favours compounds with a hit; in the whole collection about 21% have one here.
Shiga inhibitor: A qHTS for Small Molecule Inhibitors of Shiga Toxin | Vero cells, Shiga toxin protein synthesis inhibition reporter | inhibition, % at 38.7 µM | 290,000 compounds, 9.2% hits | AID 2315, 2010; in the data active means inhibition mostly above about 28%, no sharp cut-off; inactive means mostly below about 43%
Pf growth 96h: Primary qHTS for delayed death inhibitors of the malarial parasite plastid, 96 hour incubation. P. falciparum luciferase reporter growth, 96 h. AID 504834, 2011. Potency, µM (series often up to 28.7 µM), actives largely listed as inhibitors. 320,000 compounds, 6.9% hits
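Two parasite generations (96 h, 37 C, 5% CO2) of compound exposure in infected erythrocytes (0.05% parasitemia, 2% hematocrit). Luciferase-reporter P. falciparum; decreased luminescence indicates inhibited growth, aimed at apicoplast-acting delayed death.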
NS1 function inh: qHTS Assay for Inhibitors of Influenza NS1 Protein Function | Potency, µM (series often up to 46.1 µM) | 270,000 compounds, 0.4% hits | AID 2326, 2010; calls by dose curve; further: actives are rising curves; nearly all actives have a fitted effect of over 50% in size
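Read-out: OD600 growth recovery of NS1-expressing budding yeast. Cells grown overnight at 30C in -URA glucose medium, washed, resuspended and diluted 1:100 in 2% galactose assay medium, pH 6.0. Same strain lacking NS1 served as positive control.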
Cycloheximide cs: Cycloheximide Counterscreen for Small Molecule Inhibitors of Shiga Toxin. cell reporter, cycloheximide protein synthesis inhibition counterscreen. max response, %. 300,000 compounds, 12% hits. AID 2314, 2010; in the data active means max response mostly above about 13%, no sharp cut-off; inactive means mostly below about 14%; further: read at 38.3 µM for the half of the compounds with a filed dose
Pf growth 48h: Primary qHTS for delayed death inhibitors of the malarial parasite plastid, 48 hour incubation; P. falciparum luciferase growth in erythrocytes, 48 h; Potency, µM (highest dose often 28.7 µM), actives largely listed as inhibitors; 310,000 compounds, 5.9% hits
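First compound was added to culture medium, then infected red cells at 0.1% parasitemia and 2% hematocrit (final). After incubation at 37 C under 5% CO2, luciferase detection reagent was dispensed and light output recorded.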
A number is an active result; n = inactive; u = inconclusive; x = no result shown. Unless noted, the call rests on the fitted dose curve; in most records, active means well fitted inhibition curve with a large enough effect; inconclusive means small, poorly fitted or top-dose-only effect, or another doubt; inactive means no such curve, though single readings can be large or run the other way.

SMILES	Shiga inhibitor	Pf growth 96h	NS1 function inh	Cycloheximide cs	Pf growth 48h
c1ccc(OCCCc2nc(-c3ccccn3)no2)cc1	42.3	x	n	33.9	n
N#C/C(=C/c1ccc(N2CCCCC2)o1)C(=O)Nc1ccc(Cl)cc1	76	n	n	35	n
CCN(CC)c1ccc(NC(=O)c2ccccc2F)cc1	71	n	n	38	n
CCOC(=O)c1cc(-c2ccc(N)cc2)sc1N	66	n	n	54	n
CC(C)CC(=O)NC(C)C(c1cccs1)N1CCOCC1 (centres undefined)	n	n	n	n	n
C=CCc1c(C)nc(SC)nc1Nc1ccc(C(=O)O)cc1	n	n	n	n	n
CC(C)(C)c1nc2ccc([N+](=O)[O-])cc2[nH]1	n	n	x	n	n
CC(C)CCNC(=O)C(c1ccncc1)N(C(=O)Cn1nnc(-c2ccc(F)cc2)n1)c1ccccc1F (centres undefined)	n	6.57µM	x	n	u
CCN(CC)S(=O)(=O)c1ccc(NC(=O)C(C)N(c2ccccc2)S(C)(=O)=O)cc1 (centres undefined)	n	u	n	n	u
COc1ccc(/C=C/c2cc(-c3ccc(C)cc3)o[n+]2C)cc1	n	0.15µM	n	n	u
Cc1cccc(NC(=O)CSCC(=O)Nc2ccccc2N2CCCC2)c1	n	n	n	n	n
CCn1c(C)cc(/C=C2/SC(=O)N(C(C)C(=O)OC)C2=O)c1C (centres undefined)	106.3	n	n	48.3	n
CCOC(=O)c1ccc(NC(=O)C23CCC(C)(C(=O)O2)C3(C)C)cc1 (centres undefined)	65.1	n	n	49.8	n
COc1ccc(-n2cnnc2SCC(=O)Nc2cc(S(=O)(=O)N3CCCCC3)ccc2C)cc1	n	u	n	n	n
Cc1nc2c(c(-c3ccccc3)c1C#N)C(=O)c1ccccc1-2	n	n	n	n	n
CN(C)c1ccc(NC(=O)N2CCOCC2)cc1	72	u	n	39	6.6µM
COc1cc(-c2nnc(SCC(=O)N(Cc3ccccc3)C(C)(C)C)o2)cc(OC)c1OC	n	3.7µM	n	n	10.4µM
CN(C)S(=O)(=O)c1ccc(C(=O)Nc2nnc(-c3cccs3)o2)cc1	n	u	x	19	13µM
O=C(c1ccco1)[C@@H]1[C@@H]2C(=O)N(c3ccccc3)C(=O)[C@@H]2C2c3ccccc3C=CN21 (some centres undefined)	n	4.7µM	u	n	n
CN(C)CC(C)(C)CNS(=O)(=O)c1cccc(Cl)c1Cl	n	n	n	n	x
Cc1c(C(=O)N2CCCCC2)c(S(=O)(=O)N2CCC(C)CC2)c(C)n1C	n	n	n	n	n
Cc1ccc(C(=O)NC2CCCCCC2)o1	40	x	n	20	n
O=C(CCCSc1nc2ccccc2s1)NC1=NCCS1	n	n	n	17.8	n
CCOC(=O)CN(C(=O)COc1nc(C)cc(C)c1C#N)c1cccc(Cl)c1	n	u	n	n	u
COc1ccc2c(c1)CC/C(=C/c1ccco1)C2=O	120	n	n	56	n
SMILES	Shiga inhibitor	Pf growth 96h	NS1 function inh	Cycloheximide cs	Pf growth 48h
Cc1cccc(N(CC(=O)O)CC(=O)O)c1	n	13µM	n	n	n
COc1ccc(-c2cc(C(=O)Nc3c(C)n(C)n(-c4ccccc4)c3=O)c3ccccc3n2)cc1OC	n	n	n	n	u
Cc1cc(N2CCCCC2)nc2ccccc12	n	n	n	11	n
Cc1ccc(S(=O)(=O)N(C)C)cc1NC(=O)COc1ccccc1C(=O)Nc1ccccc1	x	u	x	x	12µM
Cc1occc1-c1nnc(SCC(=O)Nc2ccccc2)n1C	n	n	n	n	n
O=C(COC(=O)[C@@H]1CC(O)CN1S(=O)(=O)c1ccc([N+](=O)[O-])cc1)NC12CC3CC(CC(C3)C1)C2 (some centres undefined)	n	n	n	n	n
O=C(NCc1cccnc1)C(=O)Nc1ccc2c(c1)OCO2	n	u	x	18	n
